Laboratory results as given in PubChem BioAssay AID651610 (Broad Institute, 2012).
About 3,900 (1.1%) of roughly 360,000 compounds were called active.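 Rule for the calls: active = mean replicate inhibition score of at least 50 and every replicate individually at or above 50; inconclusive = only one of the two criteria met; inactive = mean below 50 and not all replicates reaching 50.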 The sample as a whole holds a higher share of actives than the screen did.

Experiment: blockers of JRFL envelope-mediated fusion – HeLa-JRFL effector, CEM21 target cells, luciferase, primary screen (AID 651610);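 note: 0% = plate neutral controls and 100% = maraviroc near 300 nM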
Conditions: HeLa-JRFL Env/CEM21 cell fusion, stronger effect = higher value; at 16.7 µM unless noted

| SMILES | inhibition |
| --- | --- |
| CO[C@@H]1CN(C)C(=O)c2cc(NC(=O)c3ccc(F)cc3)ccc2OC[C@H](C)N(C(=O)CN(C)C)C[C@H]1C | 6.25% (inactive) |
| COc1ccccc1CNc1nc(Nc2ccccc2Cl)c2sccc2n1 | 20.5% [at 12.3 µM] (inactive) |
| COc1ccc(N(CC(=O)Nc2cccc3ccccc23)S(C)(=O)=O)c(OC)c1 | 4.71% [at 12.3 µM] (inactive) |
| CCOC(=O)C(C)Oc1cccc2c(=O)n(CC(=O)NCCc3ccc(OC)c(OC)c3)ccc12 (stereo not given) | 88.4% [at 12.3 µM] (active) |
| Cc1noc(C)c1NC(=O)N(C)C[C@H]1Oc2ccc(NC(=O)Cn3cnnn3)cc2CC(=O)N([C@H](C)CO)C[C@@H]1C | -12.7% (inactive) |
| Cn1c(Nc2cccc(Cl)c2)nc2ccccc21 | -29.5% [at 12.3 µM] (inactive) |
| C[C@@H]1CN([C@@H](C)CO)C(=O)c2cc(-c3cncnc3)cnc2O[C@H]1CN(C)C(=O)c1cccc(F)c1 | -6.88% (inactive) |
| CC(C)C[C@@H](COCc1ccc(Cl)cc1)N1CCN(C(=O)c2ccc(Cl)cc2Cl)CCC1=O | -24.6% [at 12.3 µM] (inactive) |
| COc1ccc2cc(-c3[nH]ncc3CNCCn3nc(C)cc3C)ccc2c1 | -11.4% [at 12.3 µM] (inactive) |
| O=C(C[C@@H]1CC[C@@H]2[C@H](COC[C@H](O)CN2Cc2ccc(F)cc2)O1)NCc1ccncn1 | -13.2% (inactive) |
| COc1cncc(-c2cnc3sc(NCCc4ccccn4)nn23)c1 | 61.5% [at 12.3 µM] (active) |
| CNC(=O)C[C@@H]1CC[C@H]2[C@H](COc3ccc(NC(=O)c4cccc(OC)c4)cc3C(=O)N2C)O1 | -18.7% (inactive) |
| C[C@@H]1CN([C@@H](C)CO)C(=O)Cc2cc(NS(=O)(=O)c3cccs3)ccc2O[C@@H]1CN(C)C(=O)Nc1ccc(C(F)(F)F)cc1 | 0.927% (inactive) |
| CCOC(=O)c1c(NC(=O)C(C)Sc2c[nH]c3ccccc23)sc2c1CCC2 (stereo not given) | 67% [at 12.3 µM] (active) |
| C[C@@H]1CN([C@H](C)CO)C(=O)c2cc(NC(=O)Nc3ccc4c(c3)OCO4)ccc2O[C@H]1CN(C)C(=O)Nc1ccccc1 | 7.58% (inactive) |
| O=C(C[C@H]1CC[C@H]2[C@@H](COC[C@H](O)CN2CCC(F)(F)F)O1)N1CCC(Cc2ccccc2)CC1 | 32.1% (inactive) |
| CCCN(C)C[C@H]1OCCCC[C@@H](C)Oc2ccc(NC(=O)Nc3ccc(F)cc3)cc2C(=O)N([C@@H](C)CO)C[C@H]1C | -12.4% (inactive) |
| Cc1ccc(NC(=O)NNC(=O)c2sccc2-n2cccc2)cc1 | -3.39% [at 12.3 µM] (inactive) |
| C[C@H](NC(=O)C[C@@H]1CC[C@H](NC(=O)CN2CCOCC2)[C@H](CO)O1)c1ccccc1 | -13.9% (inactive) |
| C[C@H](CO)N1C[C@H](C)[C@H](CN(C)CC2CCCCC2)OCCCC[C@H](C)Oc2ccc(NC(=O)c3ccncc3)cc2C1=O | -17.1% (inactive) |
| C[C@@H]1CN([C@H](C)CO)C(=O)c2c(c3ccccc3n2C)-c2ccccc2CO[C@H]1CN(C)S(=O)(=O)c1ccccc1F | 6.3% (inactive) |
| COc1ccc2c3c(n(C)c2c1)[C@@H](CO)N(C(C)=O)CC31CCN(C(=O)C2CC2)CC1 | 3.46% (inactive) |

| SMILES | inhibition |
| --- | --- |
| CN(C)c1ccc2c(c1)[C@@H]1C[C@@H](CC(=O)NCc3ccccn3)O[C@H](CO)[C@@H]1O2 | 6.38% (inactive) |
| COc1ccc(CC(N)c2csc(NC(=O)Cc3ccccc3)n2)cc1 (stereo not given) | -13.2% [at 12.3 µM] (inactive) |
| C[C@@H]1CN([C@@H](C)CO)C(=O)c2cc(C#CC3CCCCC3)cnc2O[C@H]1CN(C)C(=O)Cc1ccccn1 | -1.78% (inactive) |
| C[C@H](CO)N1C[C@H](C)[C@H](CN(C)Cc2ccncc2)Oc2ncc(C#Cc3cccc(F)c3)cc2C1=O | 7.42% (inactive) |
| O=C(CCS(=O)(=O)c1ccccc1)NC1CCCC1 | 11.3% [at 12.3 µM] (inactive) |
| CCCN(C)C[C@H]1Oc2ncc(C#CC3CCCCC3)cc2C(=O)N([C@H](C)CO)C[C@@H]1C | 18.3% (inactive) |
| C[C@@H]1CCCCO[C@@H](CN(C)S(=O)(=O)c2ccc(F)cc2)[C@@H](C)CN([C@@H](C)CO)C(=O)c2cc(NC(=O)Nc3ccc4c(c3)OCO4)ccc2O1 | -5.81% (inactive) |
| O=C(CSc1ncnc2scc(-c3ccccc3)c12)NCc1ccc2c(c1)OCO2 | 22.4% [at 12.3 µM] (inactive) |
| Clc1ccc2c(c1)C1=C(C(c3ccncc3)O2)C(c2ccc(Br)cc2)n2ncnc2N1 (stereo not given) | 74.5% [at 12.3 µM] (active) |
| Cc1ccc(S(=O)(=O)Nc2ccc3c(c2)C(=O)N([C@H](C)CO)C[C@@H](C)[C@@H](CN(C)S(C)(=O)=O)OCCCC[C@@H](C)O3)cc1 | -1.67% (inactive) |
| CCC(=O)N1C[C@H](C)[C@@H](OC)CN(C)C(=O)c2cc(NC(=O)c3cnccn3)ccc2OC[C@@H]1C | -0.896% (inactive) |
| CCCCNc1nc2c(c(=O)n(C)c(=O)n2C)n1Cc1cccc(OC)c1 | 88.5% [at 12.3 µM] (active) |
| C[C@@H]1CN([C@H](C)CO)C(=O)Cc2cc(NC(=O)Cn3cnnn3)ccc2O[C@H]1CN(C)Cc1ccc(C(F)(F)F)cc1 | 3.54% (inactive) |
| C/C(=N/NC(=O)c1ccncc1)c1ccc2c(c1)OCO2 | -13.1% [at 12.3 µM] (inactive) |
| CC[C@]1(C(=O)OC)[C@H]2C(=O)N(C)C(=O)[C@H]2[C@H]2CN(C)C(=NCc3ccccc3)N21 | -17.3% [at 12.3 µM] (inactive) |
| CSCCC(C(=O)NC(C)(C)C)n1c(-c2ccccc2)nc2ccccc21 (stereo not given) | 56.4% [at 12.3 µM] (active) |
| Cc1ccc(-c2cn3cc(C)ccc3n2)cc1 | 60.5% [at 12.3 µM] (active) |
| CCCCCCCCN1C(=O)[C@@H](CC(=O)NCCCC)C[C@@]2(C(=O)OC)C1=C[C@H](C(C)(C)C)O[C@@H]2C | 39.6% [at 12.3 µM] (inactive) |
| CCc1ccc(N(CC(=O)NCc2cccnc2)S(=O)(=O)c2ccccc2)cc1 | 10.5% [at 12.3 µM] (inactive) |
| COC(=O)[C@]1(Cc2ccccc2)N[C@H](CN(C)S(=O)(=O)c2ccc(OC(F)(F)F)cc2)[C@@H]2C(=O)N(Cc3ccccc3)C(=O)[C@@H]21 | 48.1% [at 12.3 µM] (inactive) |
| COc1ccc(S(=O)(=O)Nc2ccc3c(c2)C(=O)N([C@@H](C)CO)C[C@H](C)[C@@H](CN(C)C(=O)NC(C)C)OCCCC[C@H](C)O3)cc1 | 1.4% (inactive) |
| CC1CCCCN1S(=O)(=O)c1ccc(C(=O)Nc2nnc(-c3cccs3)o2)cc1 (stereo not given) | 80.2% [at 12.3 µM] (active) |

| SMILES | inhibition |
| --- | --- |
| O=C(CSc1nnc(Cc2ccccc2)n1-c1ccccc1)N1CCOCC1 | -26.5% [at 12.3 µM] (inactive) |
| Cc1cccc(N2C(=O)N3[C@H](c4ccc(F)cc4)[C@@H]4C(=O)N(C5CCCCC5)C(=O)[C@@H]4[C@]3(Cc3ccccc3)C2=O)c1 | 55.1% [at 12.3 µM] (active) |
| CCC(CC)COC(=O)C1=C(C)NC(=O)NC1c1ccc([N+](=O)[O-])cc1 (stereo not given) | 29.9% [at 12.3 µM] (inactive) |
| COc1ccccc1C(=O)COC(=O)CNS(=O)(=O)c1ccc(NC(C)=O)cc1 | -8.08% [at 12.3 µM] (inactive) |
| COC(=O)C1CCN(C(=O)COC(=O)c2cc(S(=O)(=O)N3CCOCC3)ccc2C)CC1 | 72.4% [at 12.3 µM] (active) |
| C[C@@H]1CCCCO[C@H](CN(C)C)[C@H](C)CN([C@@H](C)CO)C(=O)c2cc(NS(=O)(=O)c3ccccc3)ccc2O1 | 19.2% (inactive) |
| COc1ccc(S(=O)(=O)N(C)C[C@@H]2OCCCC[C@H](C)Oc3ccc(NC(=O)NC4CCCCC4)cc3C(=O)N([C@H](C)CO)C[C@H]2C)cc1 | 20.2% (inactive) |
| C[C@@H]1CN([C@@H](C)CO)C(=O)c2cc(NC(=O)Cc3ccccc3)ccc2O[C@@H](C)CCCCO[C@@H]1CN(C)C(=O)Nc1ccccc1 | 34.3% (inactive) |
| C[C@@H]1CN([C@@H](C)CO)C(=O)c2cc(NC(=O)Cn3cnnn3)ccc2O[C@H]1CN(C)Cc1ccc(C(F)(F)F)cc1 | 12.3% (inactive) |
| CN(C)c1ccnc(Nc2ccc(F)cc2)c1C#N | 2.55% [at 12.3 µM] (inactive) |
| Cc1noc(C)c1S(=O)(=O)Nc1ccc2c(c1)C(=O)N([C@H](C)CO)C[C@@H](C)[C@@H](CN(C)S(=O)(=O)c1ccc(Cl)cc1)O2 | -6.25% (inactive) |
| NC(c1csc(NC(=O)Nc2cccc(C(F)(F)F)c2)n1)C1CCCCC1 (stereo not given) | 61% [at 12.3 µM] (active) |
| COc1ccc([Si](C)(C)[C@@H]2[C@@H](CCO)O[C@]3(C(=O)N(Cc4cccc(N5CCCCC5=O)c4)c4ccccc43)[C@H]2C)cc1 | -10.1% (inactive) |
| C[C@@H]1CN([C@@H](C)CO)S(=O)(=O)c2ccc(C#Cc3ccc(F)cc3)cc2O[C@H]1CN(C)C(=O)NC1CCCC1 | -2.36% (inactive) |
| COc1ccc(Oc2cn[nH]c2-c2ccc(OC)cc2O)cc1 | 4.87% [at 12.3 µM] (inactive) |
| CCCCNC(=O)N(O)C1N(/N=C/c2ccc(N(C)C)cc2)C(=S)SC1(C)C (stereo not given) | 10.2% [at 12.3 µM] (inactive) |
| C[C@H](CO)N1C[C@H](C)[C@H](CN(C)S(C)(=O)=O)Oc2ncc(C3=CCCCC3)cc2C1=O | 10.5% (inactive) |
| Cc1oc2c(F)c(F)c(F)c(F)c2c1S(=O)(=O)Nc1cccc(C(F)(F)F)c1 | 55% [at 12.3 µM] (active) |
| CC1CCCCN1S(=O)(=O)c1ccc(S(=O)(=O)N(CC(=O)Nc2ccccc2)Cc2cccs2)cc1 (stereo not given) | 20% [at 12.3 µM] (inactive) |
| CC(C)NC(=O)N(C)C[C@@H]1Oc2ncc(C#Cc3ccncc3)cc2C(=O)N([C@@H](C)CO)C[C@@H]1C | -8.31% (inactive) |
| CN1C(=O)c2cc(NC(=O)c3ccc4c(c3)OCO4)ccc2OC[C@@H]2O[C@H](CC(=O)O)CC[C@H]21 | -18.9% (inactive) |
